Laboratory results published in paper PMC7862700, “An all-to-all approach to the identification of sequence-specific readers for epigenetic DNA modifications on cytosine”.

Experiments:
Experiment in all cases: DAPPL (digital affinity profiling via proximity ligation, sequencing); 10 mM Tris-HCl pH 7.5, 50 mM NaCl, 1 mM DTT, 4% glycerol, room temperature, 30 min; GST-TFs on glutathione beads, 16-mer random dsDNA library, 0.1% formaldehyde crosslink after washing; high values mean tight binding
Settings in all cases: protein: recombinant; tags: N-terminal GST; dsDNA, one strand shown
ERF = biological target: T1, ERF (Homo sapiens, UniProt P50548 1-548)
T1 sequence: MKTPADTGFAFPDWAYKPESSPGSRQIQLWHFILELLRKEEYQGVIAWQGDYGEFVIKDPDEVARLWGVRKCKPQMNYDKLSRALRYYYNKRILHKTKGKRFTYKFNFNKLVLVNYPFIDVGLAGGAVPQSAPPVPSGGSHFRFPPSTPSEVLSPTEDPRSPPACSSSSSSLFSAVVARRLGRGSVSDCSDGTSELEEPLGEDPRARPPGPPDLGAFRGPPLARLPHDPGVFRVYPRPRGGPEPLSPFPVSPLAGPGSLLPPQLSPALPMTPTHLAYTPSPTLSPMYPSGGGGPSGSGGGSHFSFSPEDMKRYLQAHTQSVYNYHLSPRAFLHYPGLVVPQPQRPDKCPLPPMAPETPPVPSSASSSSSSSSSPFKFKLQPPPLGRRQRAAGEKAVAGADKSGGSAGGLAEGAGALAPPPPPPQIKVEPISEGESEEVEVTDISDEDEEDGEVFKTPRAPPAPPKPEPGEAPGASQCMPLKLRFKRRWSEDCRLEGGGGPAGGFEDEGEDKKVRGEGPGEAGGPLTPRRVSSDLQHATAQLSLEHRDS
Procedure, shortened: (§1)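 Pools were built from human transcription factors expressed in yeast as GST fusions, captured on glutathione beads and DNA-barcoded, along with a tag-only sample. Incubation with 200 nmole of a 16-mer random double-stranded DNA library lasted 30 min at room temperature in Tris/NaCl/DTT/glycerol buffer, and was followed by washing, 0.1% formaldehyde crosslinking, proximity ligation, PCR amplification and Illumina NextSeq500 sequencing. Binding signal is the quotient of each hexamer's read frequency for a factor and its frequency for the tag-only sample.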

ETV3L = biological target: T2, ETV3L (Homo sapiens, UniProt Q6ZN32 1-361)
T2 sequence: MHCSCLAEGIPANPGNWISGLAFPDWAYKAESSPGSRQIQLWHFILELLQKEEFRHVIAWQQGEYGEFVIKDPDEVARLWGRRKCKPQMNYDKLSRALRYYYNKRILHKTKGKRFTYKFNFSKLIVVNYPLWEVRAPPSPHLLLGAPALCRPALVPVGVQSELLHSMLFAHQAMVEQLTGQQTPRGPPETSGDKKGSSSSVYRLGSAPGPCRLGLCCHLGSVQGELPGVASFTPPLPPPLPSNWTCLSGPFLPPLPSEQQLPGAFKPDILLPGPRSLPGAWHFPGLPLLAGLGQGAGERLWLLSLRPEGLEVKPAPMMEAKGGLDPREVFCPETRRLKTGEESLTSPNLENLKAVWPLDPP
Procedure, shortened: as §1

ETS2 = biological target: T3, ETS2 (Homo sapiens, UniProt P15036 1-469)
T3 sequence: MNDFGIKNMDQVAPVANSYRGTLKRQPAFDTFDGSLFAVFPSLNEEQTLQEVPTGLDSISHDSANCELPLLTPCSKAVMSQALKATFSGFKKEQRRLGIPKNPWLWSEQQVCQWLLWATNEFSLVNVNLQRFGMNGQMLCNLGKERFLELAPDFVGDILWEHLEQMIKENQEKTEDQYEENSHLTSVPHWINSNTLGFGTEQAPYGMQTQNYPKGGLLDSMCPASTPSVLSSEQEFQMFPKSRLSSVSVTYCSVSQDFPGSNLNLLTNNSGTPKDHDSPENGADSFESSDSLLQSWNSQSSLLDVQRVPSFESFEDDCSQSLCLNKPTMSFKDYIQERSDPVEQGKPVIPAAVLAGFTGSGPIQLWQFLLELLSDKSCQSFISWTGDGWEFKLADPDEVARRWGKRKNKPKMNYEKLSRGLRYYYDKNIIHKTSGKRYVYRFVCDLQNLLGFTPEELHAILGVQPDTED
Procedure, shortened: as §1

SPDEF = biological target: T4, SPDEF (Homo sapiens, UniProt O95238 1-335)
T4 sequence: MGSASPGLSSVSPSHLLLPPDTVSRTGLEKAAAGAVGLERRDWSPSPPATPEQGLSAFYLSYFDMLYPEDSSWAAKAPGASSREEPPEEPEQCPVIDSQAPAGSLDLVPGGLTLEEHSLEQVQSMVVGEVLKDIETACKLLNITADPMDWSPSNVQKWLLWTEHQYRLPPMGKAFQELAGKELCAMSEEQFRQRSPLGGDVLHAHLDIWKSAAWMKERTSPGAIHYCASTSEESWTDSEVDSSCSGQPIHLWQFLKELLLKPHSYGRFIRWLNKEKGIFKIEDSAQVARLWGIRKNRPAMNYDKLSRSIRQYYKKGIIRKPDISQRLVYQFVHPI
Procedure, shortened: as §1

ETV7 = biological target: T5, ETV7 (Homo sapiens, UniProt Q9Y603 1-341)
T5 sequence: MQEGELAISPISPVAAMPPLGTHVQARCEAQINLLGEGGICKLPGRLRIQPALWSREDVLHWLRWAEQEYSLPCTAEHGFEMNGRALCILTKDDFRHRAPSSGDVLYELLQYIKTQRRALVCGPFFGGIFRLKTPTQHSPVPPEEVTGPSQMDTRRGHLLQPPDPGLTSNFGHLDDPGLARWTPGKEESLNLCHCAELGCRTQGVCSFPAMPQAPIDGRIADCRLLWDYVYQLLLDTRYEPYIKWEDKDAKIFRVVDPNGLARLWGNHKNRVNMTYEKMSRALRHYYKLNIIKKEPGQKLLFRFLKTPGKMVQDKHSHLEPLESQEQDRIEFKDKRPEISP
Procedure, shortened: as §1

ELF5 = biological target: T6, ELF5 (Homo sapiens, UniProt Q9UKW6-2 1-255)
T6 sequence: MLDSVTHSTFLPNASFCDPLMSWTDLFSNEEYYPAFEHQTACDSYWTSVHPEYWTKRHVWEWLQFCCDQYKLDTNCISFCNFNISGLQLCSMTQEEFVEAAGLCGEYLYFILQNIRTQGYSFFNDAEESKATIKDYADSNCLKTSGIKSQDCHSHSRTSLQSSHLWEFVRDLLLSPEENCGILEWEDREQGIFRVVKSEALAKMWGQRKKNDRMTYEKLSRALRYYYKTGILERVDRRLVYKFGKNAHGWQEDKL
Procedure, shortened: as §1

ETV3 = biological target: T7, ETV3 (Homo sapiens, UniProt P41162-2 1-143)
T7 sequence: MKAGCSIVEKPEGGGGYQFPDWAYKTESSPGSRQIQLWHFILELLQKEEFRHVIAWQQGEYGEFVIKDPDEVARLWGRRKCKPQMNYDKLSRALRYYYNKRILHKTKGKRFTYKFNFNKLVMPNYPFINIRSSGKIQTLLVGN
Procedure, shortened: as §1

ETV6 = ETV6 (Homo sapiens, UniProt P41212 1-452)
Procedure, shortened: as §1

Sequence of ETV6 (P41212 whole entry): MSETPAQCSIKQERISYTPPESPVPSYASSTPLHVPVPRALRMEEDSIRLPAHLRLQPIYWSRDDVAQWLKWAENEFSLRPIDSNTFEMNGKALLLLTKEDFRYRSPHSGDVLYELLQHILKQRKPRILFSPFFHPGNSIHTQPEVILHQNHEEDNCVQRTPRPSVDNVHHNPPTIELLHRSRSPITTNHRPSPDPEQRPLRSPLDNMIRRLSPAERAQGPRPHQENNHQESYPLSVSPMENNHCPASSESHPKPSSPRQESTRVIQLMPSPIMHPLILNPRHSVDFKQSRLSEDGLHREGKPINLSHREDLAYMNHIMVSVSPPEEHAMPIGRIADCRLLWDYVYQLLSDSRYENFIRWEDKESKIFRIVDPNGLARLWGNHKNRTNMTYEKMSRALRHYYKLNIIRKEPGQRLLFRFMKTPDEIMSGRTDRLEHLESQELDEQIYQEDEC

| Sequence | binding signal (ERF) | binding signal (ETV3L) | binding signal (ETS2) | binding signal (SPDEF) | binding signal (ETV7) | binding signal (ELF5) | binding signal (ETV3) | binding signal (ETV6) |
| --- | --- | --- | --- | --- | --- | --- | --- | --- |
| TACAAA | 1.1 fold enrichment (6-mer frequency, TF over GST control) | 1.03 fold enrichment (6-mer frequency, TF over GST control) | 1.17 fold enrichment (6-mer frequency, TF over GST control) | 1.14 fold enrichment (6-mer frequency, TF over GST control) | 1.11 fold enrichment (6-mer frequency, TF over GST control) | 1.13 fold enrichment (6-mer frequency, TF over GST control) | 1.08 fold enrichment (6-mer frequency, TF over GST control) | 1.16 fold enrichment (6-mer frequency, TF over GST control) |
| CACGAC | 1.22 fold enrichment (6-mer frequency, TF over GST control) | 1.26 fold enrichment (6-mer frequency, TF over GST control) | 1.24 fold enrichment (6-mer frequency, TF over GST control) | 1.19 fold enrichment (6-mer frequency, TF over GST control) | 1.34 fold enrichment (6-mer frequency, TF over GST control) | 1.24 fold enrichment (6-mer frequency, TF over GST control) | 1.15 fold enrichment (6-mer frequency, TF over GST control) | 1.24 fold enrichment (6-mer frequency, TF over GST control) |
| TTCCTC | 2.13 fold enrichment (6-mer frequency, TF over GST control) | 2.21 fold enrichment (6-mer frequency, TF over GST control) | 2.22 fold enrichment (6-mer frequency, TF over GST control) | 1.96 fold enrichment (6-mer frequency, TF over GST control) | 1.96 fold enrichment (6-mer frequency, TF over GST control) | 3.84 fold enrichment (6-mer frequency, TF over GST control) | 2.38 fold enrichment (6-mer frequency, TF over GST control) | 2.48 fold enrichment (6-mer frequency, TF over GST control) |
| ACCTGA | 1.14 fold enrichment (6-mer frequency, TF over GST control) | 1.04 fold enrichment (6-mer frequency, TF over GST control) | 1.03 fold enrichment (6-mer frequency, TF over GST control) | 1.14 fold enrichment (6-mer frequency, TF over GST control) | 1.03 fold enrichment (6-mer frequency, TF over GST control) | 1.07 fold enrichment (6-mer frequency, TF over GST control) | 1.07 fold enrichment (6-mer frequency, TF over GST control) | 1.09 fold enrichment (6-mer frequency, TF over GST control) |
| GGAAGC | 1.43 fold enrichment (6-mer frequency, TF over GST control) | 1.5 fold enrichment (6-mer frequency, TF over GST control) | 1.6 fold enrichment (6-mer frequency, TF over GST control) | 1.55 fold enrichment (6-mer frequency, TF over GST control) | 1.62 fold enrichment (6-mer frequency, TF over GST control) | 1.95 fold enrichment (6-mer frequency, TF over GST control) | 1.69 fold enrichment (6-mer frequency, TF over GST control) | 1.92 fold enrichment (6-mer frequency, TF over GST control) |
| GTACCT | 1.19 fold enrichment (6-mer frequency, TF over GST control) | 1.19 fold enrichment (6-mer frequency, TF over GST control) | 1.21 fold enrichment (6-mer frequency, TF over GST control) | 1.27 fold enrichment (6-mer frequency, TF over GST control) | 1.2 fold enrichment (6-mer frequency, TF over GST control) | 1.31 fold enrichment (6-mer frequency, TF over GST control) | 1.14 fold enrichment (6-mer frequency, TF over GST control) | 1.19 fold enrichment (6-mer frequency, TF over GST control) |
| AAATTC | 1.29 fold enrichment (6-mer frequency, TF over GST control) | 1.43 fold enrichment (6-mer frequency, TF over GST control) | 1.33 fold enrichment (6-mer frequency, TF over GST control) | 1.34 fold enrichment (6-mer frequency, TF over GST control) | 1.28 fold enrichment (6-mer frequency, TF over GST control) | 1.4 fold enrichment (6-mer frequency, TF over GST control) | 1.3 fold enrichment (6-mer frequency, TF over GST control) | 1.31 fold enrichment (6-mer frequency, TF over GST control) |
| TCACTA | 1.24 fold enrichment (6-mer frequency, TF over GST control) | 1.18 fold enrichment (6-mer frequency, TF over GST control) | 1.25 fold enrichment (6-mer frequency, TF over GST control) | 1.07 fold enrichment (6-mer frequency, TF over GST control) | 1.23 fold enrichment (6-mer frequency, TF over GST control) | 1.15 fold enrichment (6-mer frequency, TF over GST control) | 1.05 fold enrichment (6-mer frequency, TF over GST control) | 1.06 fold enrichment (6-mer frequency, TF over GST control) |
| TGCGGA | 1.14 fold enrichment (6-mer frequency, TF over GST control) | 1.3 fold enrichment (6-mer frequency, TF over GST control) | 1.35 fold enrichment (6-mer frequency, TF over GST control) | 1.38 fold enrichment (6-mer frequency, TF over GST control) | 1.22 fold enrichment (6-mer frequency, TF over GST control) | 1.46 fold enrichment (6-mer frequency, TF over GST control) | 1.54 fold enrichment (6-mer frequency, TF over GST control) | 1.34 fold enrichment (6-mer frequency, TF over GST control) |
